Source: PubChem
Most compounds without a hit are left out; they make up all but 1.1% or so of the library.
HTR5A ag: HTR5A agonists in luminescence cell assay, primary screen, counter-screen for OPRM1-OPRD1 heterodimer agonist project, full-deck HTS; 5-hydroxytryptamine receptor 5A (Homo sapiens), P47898; cell-based; activation, % at 9.3 µM; 340,000 compounds, 0.61% hits; AID 504692, 2011; in the data active means activation mostly above about 9.5%, no sharp cut-off; inactive means mostly below about 7.6%;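 further: 0% = cells with vehicle only and 100% = reference agonist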
HTR5A inv ag: HTR5A inverse agonists in luminescence cell assay, primary screen, counter-screen for OPRM1-OPRD1 heterodimer inverse agonist project, full-deck HTS. inhibition, % at 9.3 µM. AID 504634, 2011. HTR5A cell line, inverse agonism. 340,000 compounds, 0.083% hits. 5-hydroxytryptamine receptor 5A (Homo sapiens), P47898; in the data active means inhibition mostly above about 23%, no sharp cut-off; inactive means mostly below about 18%;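 further: 0% = cells with DMSO and 100% = no-cell wells with DMSO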
MOR-DOR ag: agonists of OPRM1-OPRD1 heterodimerization, primary screen, cell-based, luminescence | Mu-type opioid receptor (Homo sapiens) + Delta-type opioid receptor (Homo sapiens), … | cells | activation, % at 9.3 µM | 340,000 compounds, 0.3% hits | AID 504326, 2011;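 further: 0% = vehicle-treated cells and 100% = reference agonist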
MOR-DOR inv ag: inverse agonists of MOR-DOR heterodimerization, primary screen, cell-based, luminescence; 340,000 compounds, 0.21% hits; cell-based MOR-DOR heterodimer luminescence, inverse agonism; inhibition, % at 9.3 µM; in the data active means inhibition above about 22%, passing the limit was not always enough;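 further: 0% = cells with DMSO and 100% = wells without cells with DMSO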
OPRM1-D1 ag cf: agonists of MOR-DOR heterodimerization, confirmation, cell-based, luminescence; shares compounds with MOR-DOR ag; cells, luminescence complementation; activation, % at 9.3 µM; 830 compounds, 45% hits;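 further: 0% = vehicle-treated cells and 100% = reference agonist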
HTR5A ag ctr2: HTR5A agonists in cells, counter-screen for OPRM1-OPRD1 heterodimer agonist project, cell-based, luminescence | shares compounds with MOR-DOR ag | HTR5A agonist counterscreen | activation, % at 9.3 µM | 830 compounds, 8% hits | AID 504905, 2011; in the data active means activation above about 17%;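 further: 0% = vehicle-treated cells and 100% = reference agonist response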
The depositor's hits bear a star; i = inactive; / = no result shown. Unless noted, no stated cut-off is given here; in the data, active means activation above about 18%; inactive means the rest.

SMILES	HTR5A ag	HTR5A inv ag	MOR-DOR ag	MOR-DOR inv ag	OPRM1-D1 ag cf	HTR5A ag ctr2
CCOC(=O)C1(Cc2ccccc2)CCN(Cc2cccn2-c2nccs2)CC1	-2.0	5.3	26.6*	-192.2	224.2*	6.1
CSc1cccc(NC(=O)CSc2ccc(C)cc2)c1	2.1	33.7	6.2	-31.2	/	/
Cc1ccc(-c2noc(CCCC(=O)N3CCOCC3)n2)cc1	4.7	-12.2	-2.2	11.1	/	/
OCC1(CCc2ccccc2)CCN(Cc2cc(F)ccc2-n2cccn2)CC1	-0.9	1.6	77.9*	-406.6	92.3*	-2.8
Cc1cc(/C=C2\SC(=Nc3ccc(F)cc3)NC2=O)c(C)n1-c1ccc(S(N)(=O)=O)cc1	4.1	-12.1	125.1*	i	23.9*	3.0
Cc1cc(/C=C(\C#N)c2nc3ccccc3[nH]2)c(C)n1C	12.6*	-3.0	27.3*	-138.1	3.1	7.3
O=C1/C(=C\c2c(NCCOCCO)nc3ccccn3c2=O)SC(=S)N1Cc1ccco1	8.8	-32.7	12.3	-58.9	/	/
Cn1nc(-c2ccccn2)nc2c(=O)n(C)c(=O)nc1-2	8.8	-25.3	40.9*	-223.4	28.2*	1.4
CN1C(=O)C2(NCCc3c2[nH]c2ccccc32)c2ccccc21 (configuration not stated)	5.0	-14.1	0.7	-3.7	/	/
COc1ccc(N2CCOCC2)c(NC(=O)c2cccnc2)c1	-1.2	-7.5	-1.9	10.4	/	/
Cc1nc(N2CCN(c3ccccn3)CC2)c2c(C)c(C(=O)N3CCN(c4ccc(F)cc4)CC3)sc2n1	0.3	-0.9	166.7*	i	238.8*	4.7
O=C(Oc1ccc2c(c1)OCO2)c1cc2c(s1)CCC2	15.4	-1.0	22.5*	-117.2	0.4	1.3
O=C1C=CC(=O)N1Cc1ccccn1	1.3	-4.7	-0.9	4.8	/	/
COc1ccc(S(=O)(=O)N2CCCCC2)cc1NC(=O)C1CC(=O)N(Cc2ccccc2)C1 (configuration not stated)	-3.6	8.7	-1.4	5.9	/	/
CC(COc1ccccc1)N1CCC(CO)(CCc2ccccc2)CC1 (configuration not stated)	2.2	-5.7	176.3*	i	0.5	-0.5
CCOc1cc(C2c3c(oc4ccccc4c3=O)C(=O)N2c2nccs2)ccc1O (configuration not stated)	-3.8	-32.5	24.5*	-124.7	0.9	2.5
COc1cc(/C=C2/SC(=NCc3ccccc3)N(Cc3ccccc3)C2=O)ccc1O	-9.1	23.0	-0.8	4.2	/	/
N#CCC(=O)N/N=C/c1cn(Cc2ccc(Cl)c(Cl)c2)c2ccccc12	6.0	6.0	19.0*	-97.3	13.8	6.0
CC(C)(C)c1csc(N/N=C/c2ccc(O)cc2)n1	-1.0	3.8	18.3*	-84.3	49.5*	0.8
COc1ccc(CNC(=O)CCc2nnc3ccc(NCCCN4CCCC4=O)nn23)cc1	1.8	1.4	0.8	-3.9	/	/
CCOc1ccc(C2C(C#N)=C(N)N(c3sc4c(c3C#N)CCCC4)C3=C2C(=O)CCC3)cc1 (configuration not stated)	2.4	-6.5	79.4*	-483.1	4.1	2.8
CC(=O)c1ccc(S(=O)(=O)NCc2ccc(C(=O)NCC(c3ccccc3)N(C)C)cc2)cc1 (configuration not stated)	3.8	-10.8	54.6*	-291.7	48.7*	-3.9
COc1ccc2oc(C(=O)Nc3ccc(N4CCOCC4)cc3)c(C)c2c1	2.9	-22.8	-0.7	3.9	/	/
O=C(C=P(c1ccccc1)(c1ccccc1)c1ccccc1)c1ccccc1-c1ccccc1C(=O)C=P(c1ccccc1)(c1ccccc1)c1ccccc1	2.2	-8.3	55.3*	-242.0	54.4*	-6.6
